Screening results deposited in PubChem by National Center for Advancing Translational Sciences (NCATS).
The list is not random: actives were taken first. Their share in the collection is about 2.9%.
ClpP mod: qHTS Assay for Activators of ClpP; ATP-dependent Clp protease proteolytic subunit (Bacillus subtilis (strain 168)), P80244; Potency, µM (titrated, usually from 57.5 µM); 340,000 compounds, 1.9% hits; purified B. subtilis ClpP, FRET peptide cleavage, 20 min; active means well fitted falling curve with a large enough effect; inconclusive means small, poorly fitted or top-dose-only effect; inactive means no such curve, though single readings can be large or run the other way; further: the source files actives as falling curves though it sought activators and does not explain the sign; nearly all actives have a fitted effect of over 65% in size
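Buffer: 100 mM Tris/HCl pH8, 100 mM KCl, 0.05% low protease BSA, 2.5% glycerol, 0.01% Tween-20. ClpP 10 microg/mL final; 20 min RT; delta FRET normalized to ADEP and DMSO controls.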
p53 reactivator: qHTS assay for re-activators of p53 using a Luc reporter. H1299 p53-A138V BP100-luciferase reporter, luminescence, 24 h. Potency, µM (doses to about 92.2 µM), usual class: activators. 320,000 compounds, 0.063% hits. AID 504706, 2011; further: nearly all actives have a fitted effect of over 45% in size
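H1299 (p53-null), stable ts p53-A138V + BP100-Luc; 1000 cells/well, Opti-MEM/10% FBS; cpd 4 pt, 1:5; 24 h, 37 deg C, 5% CO2; detection reagent 10 min RT; luminescence.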
GLP1R cytotox: qHTS of GLP-1 Receptor Inverse Agonists: Cytotox Screen; AID 624418, 2012; HEK293 cAMP-luciferase reporter cells, luminescence, 24 h; 410,000 compounds, 0.13% hits; Potency, µM (series often up to 38.3 µM), most hits filed as inhibitors;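 further: loss of luciferase light is scored as toxicity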
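Quantitative HTS format, 1536 wells, 200 cells/uL seeded. Compounds: 23 nL, 24 h, 37 °C. Detection: luciferase reagent, luminescence at 12 min RT; decreased signal taken as cytotoxic.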
LDHA inh: qHTS assay for inhibitors of human lactate dehydrogenase. purified LDHA, NADH/diaphorase-resazurin fluorescence; stronger effect = lower value. L-lactate dehydrogenase A chain (Homo sapiens), P00338. 480,000 compounds, 0.15% hits. activity change, % (values are at about 110 or 230 µM); in the data active means activity change below about -30%; inconclusive means mostly about -25% to -30%
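Resorufin fluorescence (ex540/em590), read at 0 and 20 min after diaphorase/resazurin addition, reports the NADH left after a 5 min room-temperature reaction of 2 nM human LDH5 with 0.06 mM NADH and 0.2 mM pyruvate.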
GLP-1R inv ag: qHTS of GLP-1 Receptor Inverse Agonists (Inhibition Mode) | Glucagon-like peptide 1 receptor (Homo sapiens), P43220 | HEK293 GLP-1R CRE-luciferase, luminescence, 24 h; GLP-1R form is constitutively active | Potency, µM (highest dose often 38.3 µM), actives largely listed as inhibitors | 410,000 compounds, 1.6% hits; further: nearly all actives have a fitted effect of over 55% in size
Target sequence (P43220 whole entry, looked up): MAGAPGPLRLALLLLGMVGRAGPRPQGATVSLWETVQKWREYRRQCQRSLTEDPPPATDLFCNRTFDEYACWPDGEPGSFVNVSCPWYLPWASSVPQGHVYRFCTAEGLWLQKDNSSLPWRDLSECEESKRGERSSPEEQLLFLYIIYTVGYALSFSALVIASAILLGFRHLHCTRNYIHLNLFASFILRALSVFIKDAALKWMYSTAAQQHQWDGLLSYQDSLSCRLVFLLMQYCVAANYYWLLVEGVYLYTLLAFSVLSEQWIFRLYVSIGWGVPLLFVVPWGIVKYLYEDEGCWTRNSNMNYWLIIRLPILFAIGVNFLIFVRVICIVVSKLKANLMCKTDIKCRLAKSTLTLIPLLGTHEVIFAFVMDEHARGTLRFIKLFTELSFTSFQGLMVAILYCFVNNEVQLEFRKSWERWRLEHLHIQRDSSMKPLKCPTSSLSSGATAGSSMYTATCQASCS
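Constitutively active GLP-1R drives a cAMP-responsive luciferase in stably transfected HEK293 cells; test compounds are added after overnight (12 h) attachment and left 24 hr, and signal loss in luminescence marks inhibition.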
GLP1R ag: qHTS of GLP-1 Receptor Agonists; Glucagon-like peptide 1 receptor (Homo sapiens), P43220; Potency, µM (top dose mostly 45.6 µM), usual class: activators; 380,000 compounds, 0.007% hits; HEK293 GLP-1R CRE-luciferase, luminescence, 4-6 h; cells express a hypersensitive GLP-1R form
Large screens that a line does not name were inactive. Unless noted, the call rests on the fitted dose curve; in most records, active means well fitted curve in the direction sought with a large enough effect; inconclusive means small, poorly fitted or top-dose-only effect, or another doubt; inactive means no such curve, though single readings can be large; an effect the other way counts as inactive or inconclusive.

CCCCN(C(=O)C1COc2ccccc2O1)c1c(N)n(CCC)c(=O)[nH]c1=O (configuration not stated)	none
CCS(=O)(=O)N1CCC(NC(=O)c2ccccc2C(=O)c2ccc(Cl)cc2)CC1	LDHA inh -31 (no result: ClpP mod, p53 reactivator, GLP1R cytotox, GLP-1R inv ag, GLP1R ag)
COc1ccccc1C(=O)Nc1nnc(-c2ccc3c(c2)CCCC3)o1	GLP1R cytotox 11µM, GLP-1R inv ag inconclusive
Cc1ncoc1C(=O)NC1CCCc2c1cnn2-c1ccc(C(C)(C)C)cc1 (configuration not stated)	GLP-1R inv ag 5µM (no result: p53 reactivator)
Cc1cc2c(cc1S(=O)(=O)N1CCN(c3cccc(C)c3C)CC1)OCCN2C	ClpP mod 28µM (no result: p53 reactivator)
N#CC1=C(N)NC(SCc2ccc(Br)cc2)=C(C#N)C12CCCCC2	GLP-1R inv ag 10µM
COc1cc(S(=O)(=O)N(Cc2ccccc2)Cc2ccccn2)ccc1-n1cnnn1	none
Cc1ccc2cccc(NC(=O)c3ccc(C#N)cc3F)c2n1	none (no result: p53 reactivator)
OCCCn1c(CCCNc2nc(-c3cccc(Br)c3)cs2)nc2cc(Cl)c(N3CCCCC3)cc21	GLP-1R inv ag 10µM (no result: p53 reactivator)
COc1ccc(N(C(=O)c2ccccc2C)S(=O)(=O)c2ccc(C)cc2)cc1	GLP-1R inv ag 10µM (no result: p53 reactivator, GLP1R ag)
O=C(O)CN1C(=O)/C(=C\c2ccccc2OCc2ccc(F)cc2)SC1=S	GLP-1R inv ag inconclusive
O=[N+]([O-])c1cccc(NC(c2ccccc2)c2ccccc2)c1	none (no result: ClpP mod, p53 reactivator, GLP1R cytotox, GLP-1R inv ag, GLP1R ag)
Cc1nn(-c2ccccc2)c2nc(-c3ccco3)cc(C(=O)O)c12	p53 reactivator inconclusive
CCOc1cccc(-c2cc(=O)[nH][nH]2)c1	ClpP mod 14.1µM
CCc1cccc(C)c1NC(=O)COC(=O)c1ccc2c(c1)S(=O)(=O)c1ccccc1C2=O	none
CCC1CN(C(=O)NCc2cccc(OC)c2)c2ccccc2O1 (configuration not stated)	GLP-1R inv ag inconclusive
Cc1cc(Br)ccc1OCCNCc1ccccc1	GLP-1R inv ag 8.9µM (no result: ClpP mod)
CCOC(=O)c1cnn(-c2nc(-c3ccccc3F)cs2)c1C(F)(F)F	ClpP mod 35.5µM
CC(=O)c1ccc(NC(=O)CSc2nnc(N)s2)cc1	none (no result: p53 reactivator, GLP1R ag)
Cc1cccn2c(=O)c3cc(C#N)c(=O)n(Cc4cccnc4)c3nc12	ClpP mod 2.8µM
COc1ccc(-c2noc(CSc3nc4ccccc4[nH]3)n2)cc1	GLP-1R inv ag inconclusive (no result: p53 reactivator)
CCOC(=O)c1cnn(-c2nc(-c3ccc(F)cc3)cs2)c1C(F)(F)F	ClpP mod 31.6µM
CCC(C)(C)c1ccc(Oc2ccc(N)cc2)cc1	GLP-1R inv ag 2.8µM (no result: ClpP mod)
CCc1cccc(C)c1NC(=O)Cn1c(NCCO)nc2ccccc21	none
Fc1ccc(CSc2nc3ccccc3[nH]2)c2ccccc12	GLP-1R inv ag 10µM
COc1ccc(C(CCc2cc(OC)c(OC)c(OC)c2)NC(C)=O)cc1 (configuration not stated)	none (no result: ClpP mod, p53 reactivator)
CCC(=O)Nc1cccc(-c2cn3ccccc3n2)c1	ClpP mod 10µM, p53 reactivator inconclusive
Cc1ccc(Cl)cc1N1CCN(C(=O)CSc2nnc3n2C(C)(C)Cc2ccccc2-3)CC1	GLP-1R inv ag 4µM
Cc1ccc(CSc2nnc(SCC(=O)N/N=C/c3c[nH]c4ccccc34)s2)cc1	none
